Drawing on ChEMBL document CHEMBL3988442, “University of Dundee, Small-Polar-MMV Screening Library” (2021), this text covers Percent Effect for eleven molecules.

Parameters in all cases: scale not given: direction of the effect not stated beside the values
Experiment [1] concerns the target Protein translocase subunit SecA (Escherichia coli (strain K12)) (UniProt P10408). Kind of experiment: Assay to Identify E. coli SecA ATPase Inhibitors. It counts as functional. The following applies: 30 µM.
In experiment [2] the target is T1, Ubiquitin-activating enzyme e1, putative (Leishmania donovani (strain BPK282A1)) (UniProt E9BSI1).
T1 sequence (whole entry): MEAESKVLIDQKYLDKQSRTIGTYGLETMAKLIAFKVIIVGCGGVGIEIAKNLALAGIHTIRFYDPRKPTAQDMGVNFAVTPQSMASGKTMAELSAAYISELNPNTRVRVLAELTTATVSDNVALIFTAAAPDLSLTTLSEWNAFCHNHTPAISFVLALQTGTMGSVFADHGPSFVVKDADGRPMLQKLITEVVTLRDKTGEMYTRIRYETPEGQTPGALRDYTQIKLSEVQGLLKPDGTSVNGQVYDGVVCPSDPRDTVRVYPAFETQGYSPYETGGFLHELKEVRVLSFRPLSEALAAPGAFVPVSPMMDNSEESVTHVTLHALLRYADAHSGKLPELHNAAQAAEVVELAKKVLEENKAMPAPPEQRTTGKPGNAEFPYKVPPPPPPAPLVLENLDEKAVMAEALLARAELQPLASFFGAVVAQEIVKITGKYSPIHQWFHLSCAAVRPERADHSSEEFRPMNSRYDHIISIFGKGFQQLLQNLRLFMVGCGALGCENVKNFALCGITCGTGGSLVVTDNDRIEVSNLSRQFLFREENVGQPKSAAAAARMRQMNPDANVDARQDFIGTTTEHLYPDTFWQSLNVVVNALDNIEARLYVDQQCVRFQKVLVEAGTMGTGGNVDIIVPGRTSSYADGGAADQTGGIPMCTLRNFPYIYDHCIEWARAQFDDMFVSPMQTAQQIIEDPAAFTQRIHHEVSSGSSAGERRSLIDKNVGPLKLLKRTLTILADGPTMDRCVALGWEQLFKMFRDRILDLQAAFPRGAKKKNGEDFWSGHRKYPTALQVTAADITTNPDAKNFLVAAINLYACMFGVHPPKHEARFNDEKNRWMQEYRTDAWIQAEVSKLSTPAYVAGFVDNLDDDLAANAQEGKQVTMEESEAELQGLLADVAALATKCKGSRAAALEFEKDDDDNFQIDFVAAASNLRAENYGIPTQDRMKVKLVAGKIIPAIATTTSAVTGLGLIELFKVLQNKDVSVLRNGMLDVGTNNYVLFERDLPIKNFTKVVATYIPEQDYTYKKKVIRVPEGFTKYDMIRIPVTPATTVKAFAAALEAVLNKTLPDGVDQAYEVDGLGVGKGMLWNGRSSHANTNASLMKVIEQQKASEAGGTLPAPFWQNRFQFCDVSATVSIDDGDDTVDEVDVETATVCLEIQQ
Nature of the experiment: Leishmania donovani Ubiquitin Activating Enzyme (LdE1). It counts as functional. The settings on record: 30 µM.

The target in experiment [3] is AMP-activated protein kinase, AMPK (Homo sapiens) (UniProt P54646+O43741+P54619+Q9UGJ0+Q9Y478+Q13131+Q9UGI9). Nature of the experiment: AMP-dependent Kinase enzyme assay. An in vitro enzyme assay that detects ADP turnover that is directly proportional to AMPK activity. This uses naive AMPK that is activated during the assay with MK-8722. It counts as functional. The following applies: 30 µM.

Experiment [4] deals with Sialic acid-binding Ig-like lectin 9 (Homo sapiens) (UniProt Q9Y336). Kind of experiment: Hs-Siglec9 ALPHAscreen SOP 20170721. The following applies: 10 µM.
The subject of another experiment is Trypanosoma cruzi. Nature of the experiment: Trypanosoma cruzi phosphomannomutase and mannose-1-phosphate guanylyltransferase assay. It counts as functional. The settings on record: 10 µM.
Experiment [5] has as its target T2, Arginase-2, mitochondrial (Homo sapiens) (UniProt P78540).
T2 sequence (whole entry): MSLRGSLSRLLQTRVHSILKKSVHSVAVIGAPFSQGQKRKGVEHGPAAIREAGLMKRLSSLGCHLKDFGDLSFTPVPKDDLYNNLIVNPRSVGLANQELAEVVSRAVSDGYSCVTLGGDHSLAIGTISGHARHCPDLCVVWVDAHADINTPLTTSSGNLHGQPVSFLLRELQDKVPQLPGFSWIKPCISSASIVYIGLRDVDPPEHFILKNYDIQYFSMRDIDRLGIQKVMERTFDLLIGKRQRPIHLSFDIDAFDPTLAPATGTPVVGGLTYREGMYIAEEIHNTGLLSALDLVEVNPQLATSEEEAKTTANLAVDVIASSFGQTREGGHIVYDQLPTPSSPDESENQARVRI
Kind of experiment: in vitro enzyme assay to detect the production of urea directly proportional to the activity of Arginase II. Also: in the data most compounds retested in dose-response had high values. It counts as functional. The following applies: 33.3 µM.

In experiment [6] the target is T3, Proteasome subunit beta (Trypanosoma cruzi) (UniProt O96673).
T3 sequence (whole entry): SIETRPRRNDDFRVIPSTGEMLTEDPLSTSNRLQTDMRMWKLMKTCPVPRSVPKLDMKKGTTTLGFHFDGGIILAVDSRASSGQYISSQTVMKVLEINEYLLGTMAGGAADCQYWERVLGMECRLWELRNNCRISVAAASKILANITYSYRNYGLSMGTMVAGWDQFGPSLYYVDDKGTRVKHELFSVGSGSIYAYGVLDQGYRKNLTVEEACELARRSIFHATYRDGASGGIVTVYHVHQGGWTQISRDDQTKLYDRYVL
Kind of experiment: Trypanosoma cruzi proteasome chymotrypsin-like activity (TcProtChymo) assay. Also: in the data most compounds retested in dose-response had high values. It counts as functional. The following applies: 9.37 µM.

The next experiment is filed under the species Homo sapiens. Kind of experiment: To identify inhibition of the IFN signalling (Jak-Stat) pathway via expression of an eGFP reporter gene under the control of an IFN-stimulated response element (ISRE) containing MxA promoter. It counts as functional. The following applies: 30 µM.
The target in experiment [7] is T4, Tyrosyl-tRNA synthetase, putative (Trypanosoma cruzi (strain CL Brener)) (UniProt Q4DSP6).
T4 sequence (whole entry): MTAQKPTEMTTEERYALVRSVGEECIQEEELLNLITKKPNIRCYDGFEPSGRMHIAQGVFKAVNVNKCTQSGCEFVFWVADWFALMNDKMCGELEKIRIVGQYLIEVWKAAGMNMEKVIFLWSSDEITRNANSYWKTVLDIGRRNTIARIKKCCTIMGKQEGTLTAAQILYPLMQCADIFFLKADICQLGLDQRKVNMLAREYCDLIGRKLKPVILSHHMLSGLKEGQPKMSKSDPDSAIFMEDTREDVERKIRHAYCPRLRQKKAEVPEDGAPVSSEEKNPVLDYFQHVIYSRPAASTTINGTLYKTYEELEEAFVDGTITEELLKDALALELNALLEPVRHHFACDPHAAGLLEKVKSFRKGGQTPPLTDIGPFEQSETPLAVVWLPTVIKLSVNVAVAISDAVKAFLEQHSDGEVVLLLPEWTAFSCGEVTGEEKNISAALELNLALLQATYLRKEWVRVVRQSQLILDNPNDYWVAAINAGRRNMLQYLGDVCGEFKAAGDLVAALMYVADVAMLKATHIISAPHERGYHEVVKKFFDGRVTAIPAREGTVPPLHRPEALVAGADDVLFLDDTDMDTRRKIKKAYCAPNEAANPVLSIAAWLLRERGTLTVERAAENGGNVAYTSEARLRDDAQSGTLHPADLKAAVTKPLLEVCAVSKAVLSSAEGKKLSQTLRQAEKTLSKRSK
Nature of the experiment: Trypanosoma cruzi tyrosyl tRNA synthetase (TcYRS) _High Tyrosine SOP. Also: in the data most compounds retested in dose-response had high values. The settings on record: 30 µM. It counts as functional.

The target of experiment [8] is T4, Tyrosyl-tRNA synthetase, putative (Trypanosoma cruzi (strain CL Brener)). Nature of the experiment: Trypanosoma cruzi tyrosyl tRNA synthetase (TcYRS) SOP. It counts as functional. The settings on record: 30 µM.
Experiment [9] addresses Chromo domain-containing protein 1 (Saccharomyces cerevisiae (strain ATCC 204508 / S288c) (Baker's yeast)) (UniProt P32657). Nature of the experiment: ScCHD-1 Enzyme Inhibition Assay. Also: in the data most compounds retested in dose-response had high values. It counts as functional. The following applies: 30 µM.

For some of these results: Entries with a potency or affinity are not part of this list.

Chain of Chromo domain-containing protein 1 (Saccharomyces cerevisiae (strain ATCC 204508 / S288c) (Baker's yeast)) (P32657 whole entry, the tested form may be a part): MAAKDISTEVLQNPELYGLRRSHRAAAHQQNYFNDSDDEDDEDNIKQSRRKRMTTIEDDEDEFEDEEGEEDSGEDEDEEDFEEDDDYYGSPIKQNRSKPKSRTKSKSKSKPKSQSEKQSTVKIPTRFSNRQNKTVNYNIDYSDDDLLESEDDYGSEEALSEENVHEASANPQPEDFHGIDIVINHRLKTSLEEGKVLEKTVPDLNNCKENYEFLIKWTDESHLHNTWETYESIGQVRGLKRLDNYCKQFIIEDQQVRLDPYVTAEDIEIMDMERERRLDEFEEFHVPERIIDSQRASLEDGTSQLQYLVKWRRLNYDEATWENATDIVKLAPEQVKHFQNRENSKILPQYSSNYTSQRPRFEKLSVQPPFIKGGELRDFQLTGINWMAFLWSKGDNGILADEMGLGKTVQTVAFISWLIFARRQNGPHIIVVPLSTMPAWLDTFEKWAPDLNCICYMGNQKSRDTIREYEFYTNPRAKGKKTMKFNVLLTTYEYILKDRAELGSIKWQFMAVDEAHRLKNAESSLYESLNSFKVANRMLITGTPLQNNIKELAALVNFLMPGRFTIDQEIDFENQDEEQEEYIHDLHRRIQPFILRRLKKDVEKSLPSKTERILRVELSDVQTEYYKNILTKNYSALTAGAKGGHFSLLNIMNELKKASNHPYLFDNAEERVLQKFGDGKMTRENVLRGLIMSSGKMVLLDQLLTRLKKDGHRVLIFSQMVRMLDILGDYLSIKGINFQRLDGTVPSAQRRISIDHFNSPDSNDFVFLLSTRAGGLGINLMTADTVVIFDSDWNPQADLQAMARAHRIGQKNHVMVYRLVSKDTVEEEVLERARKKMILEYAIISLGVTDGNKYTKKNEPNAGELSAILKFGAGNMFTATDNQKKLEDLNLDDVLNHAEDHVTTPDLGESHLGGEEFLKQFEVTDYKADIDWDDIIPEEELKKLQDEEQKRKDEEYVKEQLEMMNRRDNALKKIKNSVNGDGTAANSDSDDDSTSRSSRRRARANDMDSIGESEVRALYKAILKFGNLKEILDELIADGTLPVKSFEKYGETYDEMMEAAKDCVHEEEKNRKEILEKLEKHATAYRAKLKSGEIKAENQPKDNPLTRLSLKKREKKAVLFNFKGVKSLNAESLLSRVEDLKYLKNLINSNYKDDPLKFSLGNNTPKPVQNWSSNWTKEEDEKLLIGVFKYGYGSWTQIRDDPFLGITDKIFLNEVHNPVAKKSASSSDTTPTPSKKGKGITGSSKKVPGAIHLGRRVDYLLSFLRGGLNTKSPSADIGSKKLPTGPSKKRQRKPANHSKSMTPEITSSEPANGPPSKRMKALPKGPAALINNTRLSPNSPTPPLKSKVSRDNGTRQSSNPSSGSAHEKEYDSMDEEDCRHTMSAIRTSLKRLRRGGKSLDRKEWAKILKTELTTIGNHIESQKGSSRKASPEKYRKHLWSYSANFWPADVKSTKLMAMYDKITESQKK
Chain of Sialic acid-binding Ig-like lectin 9 (Homo sapiens) (Q9Y336 whole entry): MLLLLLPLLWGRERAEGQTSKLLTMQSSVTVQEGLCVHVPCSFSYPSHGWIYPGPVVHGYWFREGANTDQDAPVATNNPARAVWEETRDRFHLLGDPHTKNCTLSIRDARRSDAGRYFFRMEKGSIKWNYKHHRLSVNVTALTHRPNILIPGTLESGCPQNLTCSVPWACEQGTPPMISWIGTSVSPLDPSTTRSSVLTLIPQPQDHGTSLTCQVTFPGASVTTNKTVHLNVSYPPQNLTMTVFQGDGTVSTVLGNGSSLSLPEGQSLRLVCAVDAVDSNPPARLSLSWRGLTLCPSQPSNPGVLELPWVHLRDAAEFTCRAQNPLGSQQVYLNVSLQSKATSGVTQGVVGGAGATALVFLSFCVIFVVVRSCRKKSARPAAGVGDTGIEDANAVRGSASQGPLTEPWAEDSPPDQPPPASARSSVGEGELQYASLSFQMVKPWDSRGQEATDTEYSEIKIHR
Chain of Protein translocase subunit SecA (Escherichia coli (strain K12)) (P10408 whole entry): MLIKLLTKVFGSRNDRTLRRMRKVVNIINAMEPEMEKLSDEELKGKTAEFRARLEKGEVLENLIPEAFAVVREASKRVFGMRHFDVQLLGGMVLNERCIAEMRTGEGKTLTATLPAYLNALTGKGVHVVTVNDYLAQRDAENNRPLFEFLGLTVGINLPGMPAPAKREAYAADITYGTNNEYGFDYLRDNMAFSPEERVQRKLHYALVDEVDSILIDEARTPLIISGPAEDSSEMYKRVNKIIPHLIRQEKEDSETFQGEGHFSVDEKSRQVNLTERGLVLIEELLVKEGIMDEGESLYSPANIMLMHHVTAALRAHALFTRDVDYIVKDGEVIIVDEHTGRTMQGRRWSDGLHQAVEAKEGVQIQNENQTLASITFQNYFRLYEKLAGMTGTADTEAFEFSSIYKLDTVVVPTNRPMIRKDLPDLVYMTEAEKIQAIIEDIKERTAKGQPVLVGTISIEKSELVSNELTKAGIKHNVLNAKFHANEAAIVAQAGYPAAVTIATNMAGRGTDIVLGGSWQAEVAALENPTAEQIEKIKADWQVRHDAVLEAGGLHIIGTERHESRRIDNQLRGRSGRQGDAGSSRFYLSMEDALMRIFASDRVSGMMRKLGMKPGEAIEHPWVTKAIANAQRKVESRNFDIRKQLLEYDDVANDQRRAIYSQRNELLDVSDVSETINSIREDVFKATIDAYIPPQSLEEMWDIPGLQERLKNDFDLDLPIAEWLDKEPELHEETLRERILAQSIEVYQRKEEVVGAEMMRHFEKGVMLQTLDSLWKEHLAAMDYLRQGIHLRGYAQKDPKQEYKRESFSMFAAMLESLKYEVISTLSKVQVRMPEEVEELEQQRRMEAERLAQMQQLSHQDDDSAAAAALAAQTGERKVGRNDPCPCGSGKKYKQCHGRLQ

Take `Cc1nnc(NC(=O)NCc2cccnc2N(C)C)s1`: the Percent Effect in experiment [1] is -3.62%; in experiment [2], 13%; in experiment [3], -1.32%; in [4] it was 4.98%; with Trypanosoma cruzi, 5.24%; in [5], 4.27%. In addition, the Percent Effect in [6] is 11.2%; in the experiment listed under Homo sapiens, 4.88%; in [7], 6.8%; in experiment [8], 21.9%; in experiment [9], -9.15%.

For the molecule `COc1cc(CNCCc2cnn(C)c2)cc2c1OCCO2`, the Percent Effect in [1] was -5.21%; in experiment [2], 10.5%; in [3], 1.71%; in experiment [4], 15.7%; in the experiment with Trypanosoma cruzi, 1.32%; in experiment [5], -1.92%. The Percent Effect in experiment [6] was 10.2%; in the experiment filed under Homo sapiens, 0.122%; in experiment [7], 4.41%; in [8], 12.2%; in experiment [9] it was -6.6%.

Consider `CCOCC(=O)N1CCC(Oc2ccc(Cl)cn2)CC1`, for which the Percent Effect is -0.654% in experiment [1]; 7.79% in experiment [2]; 2.32% in experiment [3]; 8.91% in [4]; -0.888% in the experiment on Trypanosoma cruzi; 4.52% in [5]. Further, the Percent Effect in experiment [6] is 25.9%; in the experiment filed under Homo sapiens, 21.4%; in experiment [7], 8.47%; in experiment [8] it was 8.97%; in experiment [9], -8.06%.

On to `CC(=O)NCC(=O)N1CCOC2(CCCN(c3cccnc3)C2)C1` (stereo unspecified), for which the Percent Effect in experiment [1] was -5.02%; in experiment [2], 2.7%; in experiment [3], -2.24%; in [4], 1.82%; in the experiment with Trypanosoma cruzi, -6.05%; in [5], 0.833%. The Percent Effect in experiment [6] was 15.3%; in the experiment filed under Homo sapiens it was 7.03%; in experiment [7], 8.91%; in experiment [8] it was 6.1%; in experiment [9] it was -2.32%.

For the molecule `CCCS(=O)(=O)N1CCN(c2cc(-n3cnc(C)c3C)nc(C)n2)CC1`, the Percent Effect is -2.71% in [1]; 0% in experiment [2]; 2.33% in [3]; -0.358% in experiment [4]; -3.25% with Trypanosoma cruzi; 9.65% in experiment [5]. In addition, the Percent Effect in experiment [6] was 3.16%; in the experiment listed under Homo sapiens, -2.89%; in [7] it was 1.07%; in [8], -3.7%; in experiment [9], 2.9%.

For `O=C(O)[C@]12CCCN(Cc3ccncc3)[C@@H]1CCN(c1cnccn1)C2`, the Percent Effect is -3.31% in experiment [1]; 2.67% in experiment [2]; -1.2% in experiment [3]; -3.96% in experiment [4]; -6.91% in the experiment on Trypanosoma cruzi; -0.521% in experiment [5]. Further, the Percent Effect in experiment [6] was 21.6%; in the experiment filed under Homo sapiens it was 22%; in experiment [7] it was -0.546%; in experiment [8], 1.24%; in experiment [9] it was -6.37%.

As for `Cc1ccccc1C(=O)N1CCC(n2nnc3cc(F)ccc32)CC1`, the Percent Effect in experiment [1] is -4.02%; in [2], 5.33%; in experiment [3] it was 12%; in experiment [4] it was 0.882%; in the experiment with Trypanosoma cruzi, -3.35%; in experiment [5], 1.17%. The Percent Effect is 5.02% in experiment [6]; 7.34% in the experiment filed under Homo sapiens; 4.25% in [7]; 11.5% in experiment [8]; -5% in experiment [9].

In the case of `CCS(=O)(=O)NCCNC(=O)c1cc(Cl)c2c(c1)OCCCO2`, the Percent Effect is -1.06% in [1]; 8.11% in experiment [2]; -7.22% in experiment [3]; 31.3% in experiment [4]; 1.47% in the experiment with Trypanosoma cruzi; 5.21% in [5]. The Percent Effect was 8.33% in experiment [6]; 12.9% in the experiment filed under Homo sapiens; 2.15% in experiment [7]; 16.1% in experiment [8]; -5.31% in [9].

Regarding `CC(C)(C)C(=O)Cn1nc(-c2ccccc2F)ccc1=O`, the Percent Effect in [1] was -3.18%; in experiment [2], 6.67%; in [3], 5.01%; in experiment [4], 9.44%; in the experiment with Trypanosoma cruzi it was 0.393%; in experiment [5] it was -10%. For the same molecule, the Percent Effect in experiment [6] was 16.6%; in the experiment filed under Homo sapiens, 5.03%; in experiment [7], 5.29%; in experiment [8], 10.3%; in experiment [9] it was -6.12%.

On to `COCCN1CCC(CN(CC2CCCO2)C(=O)CCNC(C)=O)CC1` (stereo unspecified), for which the Percent Effect in experiment [1] was -1.45%; in experiment [2] it was -4.17%; in experiment [3] it was -2.84%; in experiment [4], -5.53%; in the experiment with Trypanosoma cruzi it was -1.26%; in experiment [5] it was 0.883%. For the same molecule, the Percent Effect in experiment [6] is 1.75%; in the experiment listed under Homo sapiens, -4.52%; in experiment [7], 0%; in [8], 0%; in experiment [9] it was 1.82%.

`Cc1ccc(CC(=O)N2CCCCC2c2nc(C)cs2)cn1` (stereo unspecified): the Percent Effect in experiment [1] is -3.56%; in [2], 3.8%; in experiment [3], 3.35%; in [4], -2.77%; with Trypanosoma cruzi it was -1.54%; in [5], 4.52%. For the same molecule, the Percent Effect in experiment [6] is 6.52%; in the experiment listed under Homo sapiens it was 4.76%; in experiment [7], -4.17%; in [8] it was 7.59%; in experiment [9] it was -12.2%.
